Measurements taken from the supplement of paper PMC6411743.
± gives the standard deviation of the averaged measurements. Targets with the largest changes are over-represented here; the source holds about 6,500 in all.

Compound: Nc1ncnc2c1ncn2[C@@H]1O[C@H](COP(=O)(O)OP(=O)(O)OP(=O)(O)O)[C@@H](O)[C@H]1O [adenosine triphosphate]
Assay: NP40-soluble protein abundance relative to vehicle (solubility fold change) (ratio); higher = more soluble protein in presence of ATP
In short: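 Jurkat crude lysate (Dounce-homogenised) was treated with eight concentrations from 0.1 to 10 mM for 10 min at room temperature, then 3 min at 37 °C. It was solubilised with 0.8% NP40 and benzonase (60 min, 4 °C) and ultracentrifuged, and the supernatant was TMT-labelled for LC-MS/MS. Intensities were vsn-normalised, and the value is the fold change against the NP40-processed vehicle per replicate, from three independent experiments.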

Sequence of UniProt Q9HAJ7 (Q9HAJ7 whole entry): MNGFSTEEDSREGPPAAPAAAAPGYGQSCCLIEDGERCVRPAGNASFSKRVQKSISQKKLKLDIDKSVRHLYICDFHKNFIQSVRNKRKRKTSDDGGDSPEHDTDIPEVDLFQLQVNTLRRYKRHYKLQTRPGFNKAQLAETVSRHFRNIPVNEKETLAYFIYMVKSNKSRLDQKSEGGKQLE
Sequence of UniProt Q9P035 (Q9P035 whole entry, one chain of several): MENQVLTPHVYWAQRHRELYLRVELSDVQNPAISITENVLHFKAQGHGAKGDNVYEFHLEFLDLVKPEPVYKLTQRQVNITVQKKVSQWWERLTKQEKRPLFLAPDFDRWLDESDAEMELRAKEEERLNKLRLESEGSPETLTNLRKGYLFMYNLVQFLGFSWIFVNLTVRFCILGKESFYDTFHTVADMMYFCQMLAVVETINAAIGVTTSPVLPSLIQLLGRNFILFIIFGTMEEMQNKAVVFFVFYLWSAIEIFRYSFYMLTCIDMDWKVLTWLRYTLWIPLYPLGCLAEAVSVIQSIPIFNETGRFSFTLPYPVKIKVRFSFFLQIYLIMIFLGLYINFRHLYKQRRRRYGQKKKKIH
Sequence of UniProt Q92626 (Q92626 whole entry): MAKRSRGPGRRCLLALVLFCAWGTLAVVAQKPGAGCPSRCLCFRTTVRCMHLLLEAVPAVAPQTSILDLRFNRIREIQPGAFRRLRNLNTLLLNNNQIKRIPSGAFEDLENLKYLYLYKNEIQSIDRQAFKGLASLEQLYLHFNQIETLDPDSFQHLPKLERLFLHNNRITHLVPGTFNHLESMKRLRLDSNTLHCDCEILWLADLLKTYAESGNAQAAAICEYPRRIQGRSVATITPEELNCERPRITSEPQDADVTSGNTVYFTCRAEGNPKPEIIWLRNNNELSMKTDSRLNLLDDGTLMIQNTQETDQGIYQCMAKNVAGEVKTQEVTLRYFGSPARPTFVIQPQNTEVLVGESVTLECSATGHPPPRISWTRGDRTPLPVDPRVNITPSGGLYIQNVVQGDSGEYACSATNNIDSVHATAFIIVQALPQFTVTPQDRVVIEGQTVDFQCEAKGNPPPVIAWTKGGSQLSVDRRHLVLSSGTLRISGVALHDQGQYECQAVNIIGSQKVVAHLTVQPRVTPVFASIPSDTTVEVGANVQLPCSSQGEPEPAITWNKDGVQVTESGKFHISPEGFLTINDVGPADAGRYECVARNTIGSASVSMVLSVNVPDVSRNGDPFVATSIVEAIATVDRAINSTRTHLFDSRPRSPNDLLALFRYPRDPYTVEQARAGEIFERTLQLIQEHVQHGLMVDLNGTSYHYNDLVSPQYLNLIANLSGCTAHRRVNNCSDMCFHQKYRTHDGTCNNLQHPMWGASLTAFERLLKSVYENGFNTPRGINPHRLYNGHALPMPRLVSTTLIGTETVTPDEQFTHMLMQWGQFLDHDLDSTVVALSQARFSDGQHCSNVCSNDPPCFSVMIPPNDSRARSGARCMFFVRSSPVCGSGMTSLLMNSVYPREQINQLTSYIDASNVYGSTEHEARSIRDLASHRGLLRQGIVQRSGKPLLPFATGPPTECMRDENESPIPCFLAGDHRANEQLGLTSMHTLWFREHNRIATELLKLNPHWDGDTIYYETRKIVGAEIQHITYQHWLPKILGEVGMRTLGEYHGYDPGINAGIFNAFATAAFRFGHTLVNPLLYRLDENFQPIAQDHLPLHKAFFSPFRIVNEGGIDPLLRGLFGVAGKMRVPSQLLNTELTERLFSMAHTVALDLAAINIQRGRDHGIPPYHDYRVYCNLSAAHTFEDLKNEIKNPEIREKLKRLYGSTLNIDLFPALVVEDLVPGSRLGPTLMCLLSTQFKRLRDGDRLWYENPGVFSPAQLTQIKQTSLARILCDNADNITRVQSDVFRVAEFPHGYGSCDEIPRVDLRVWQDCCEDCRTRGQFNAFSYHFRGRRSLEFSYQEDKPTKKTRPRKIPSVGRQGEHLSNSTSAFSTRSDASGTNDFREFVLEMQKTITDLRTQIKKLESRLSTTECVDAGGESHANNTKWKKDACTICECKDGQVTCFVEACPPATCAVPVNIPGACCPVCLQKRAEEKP
Sequence of UniProt Q92833 (Q92833 whole entry): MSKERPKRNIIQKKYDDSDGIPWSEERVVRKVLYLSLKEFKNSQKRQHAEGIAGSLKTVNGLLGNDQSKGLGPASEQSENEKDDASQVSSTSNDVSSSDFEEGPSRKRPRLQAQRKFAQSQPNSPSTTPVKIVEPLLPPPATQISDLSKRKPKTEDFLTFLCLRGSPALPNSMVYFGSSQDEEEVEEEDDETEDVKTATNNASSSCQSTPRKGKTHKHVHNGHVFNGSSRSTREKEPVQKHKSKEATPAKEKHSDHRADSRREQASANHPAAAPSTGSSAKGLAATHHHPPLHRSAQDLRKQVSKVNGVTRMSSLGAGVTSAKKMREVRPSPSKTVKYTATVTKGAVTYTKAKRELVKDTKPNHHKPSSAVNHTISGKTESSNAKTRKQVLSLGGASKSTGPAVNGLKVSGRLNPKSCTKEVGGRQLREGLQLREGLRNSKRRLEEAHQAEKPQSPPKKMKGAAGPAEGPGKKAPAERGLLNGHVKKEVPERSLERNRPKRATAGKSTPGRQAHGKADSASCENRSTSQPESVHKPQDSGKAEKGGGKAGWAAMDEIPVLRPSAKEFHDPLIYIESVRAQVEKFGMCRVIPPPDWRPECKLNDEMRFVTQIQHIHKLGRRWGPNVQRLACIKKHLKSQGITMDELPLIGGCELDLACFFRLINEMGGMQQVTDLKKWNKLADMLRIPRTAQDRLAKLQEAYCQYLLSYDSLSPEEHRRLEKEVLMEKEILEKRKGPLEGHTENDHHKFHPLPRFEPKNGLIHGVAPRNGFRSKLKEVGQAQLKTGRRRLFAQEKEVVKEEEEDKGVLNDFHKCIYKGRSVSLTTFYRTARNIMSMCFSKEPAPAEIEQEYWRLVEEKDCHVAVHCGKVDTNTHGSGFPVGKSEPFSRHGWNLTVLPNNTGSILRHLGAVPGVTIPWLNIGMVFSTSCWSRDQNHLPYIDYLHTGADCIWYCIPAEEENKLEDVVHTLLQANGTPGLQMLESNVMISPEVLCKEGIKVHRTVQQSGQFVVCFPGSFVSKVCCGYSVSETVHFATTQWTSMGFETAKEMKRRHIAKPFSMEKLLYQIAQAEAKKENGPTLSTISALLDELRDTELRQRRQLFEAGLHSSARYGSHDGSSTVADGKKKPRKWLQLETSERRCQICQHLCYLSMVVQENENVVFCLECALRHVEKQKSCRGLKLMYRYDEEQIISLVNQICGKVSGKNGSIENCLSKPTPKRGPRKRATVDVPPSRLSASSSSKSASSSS
Sequence of UniProt Q9NR30 (Q9NR30 whole entry): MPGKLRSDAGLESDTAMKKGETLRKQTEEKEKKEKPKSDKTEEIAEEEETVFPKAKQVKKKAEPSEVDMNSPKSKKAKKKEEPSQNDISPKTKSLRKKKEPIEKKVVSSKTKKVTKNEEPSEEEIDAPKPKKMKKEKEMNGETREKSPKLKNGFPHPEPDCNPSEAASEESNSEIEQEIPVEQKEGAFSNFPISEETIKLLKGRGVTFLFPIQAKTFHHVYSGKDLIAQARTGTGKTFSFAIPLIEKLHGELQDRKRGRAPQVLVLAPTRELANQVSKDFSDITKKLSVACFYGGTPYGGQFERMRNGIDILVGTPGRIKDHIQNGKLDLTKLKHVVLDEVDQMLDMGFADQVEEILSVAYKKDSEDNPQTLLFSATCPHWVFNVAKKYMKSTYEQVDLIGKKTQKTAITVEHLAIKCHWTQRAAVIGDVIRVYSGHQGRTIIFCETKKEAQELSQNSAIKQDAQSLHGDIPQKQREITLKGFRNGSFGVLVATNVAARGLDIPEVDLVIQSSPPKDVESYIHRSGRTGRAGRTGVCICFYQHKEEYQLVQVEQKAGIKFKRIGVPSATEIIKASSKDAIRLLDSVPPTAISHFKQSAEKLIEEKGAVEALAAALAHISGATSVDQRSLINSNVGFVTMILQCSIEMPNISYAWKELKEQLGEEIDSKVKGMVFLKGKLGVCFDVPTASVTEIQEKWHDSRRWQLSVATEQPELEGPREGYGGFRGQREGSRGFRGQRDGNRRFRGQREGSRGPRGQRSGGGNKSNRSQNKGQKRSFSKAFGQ
Sequence of UniProt Q96CN4 (Q96CN4 whole entry): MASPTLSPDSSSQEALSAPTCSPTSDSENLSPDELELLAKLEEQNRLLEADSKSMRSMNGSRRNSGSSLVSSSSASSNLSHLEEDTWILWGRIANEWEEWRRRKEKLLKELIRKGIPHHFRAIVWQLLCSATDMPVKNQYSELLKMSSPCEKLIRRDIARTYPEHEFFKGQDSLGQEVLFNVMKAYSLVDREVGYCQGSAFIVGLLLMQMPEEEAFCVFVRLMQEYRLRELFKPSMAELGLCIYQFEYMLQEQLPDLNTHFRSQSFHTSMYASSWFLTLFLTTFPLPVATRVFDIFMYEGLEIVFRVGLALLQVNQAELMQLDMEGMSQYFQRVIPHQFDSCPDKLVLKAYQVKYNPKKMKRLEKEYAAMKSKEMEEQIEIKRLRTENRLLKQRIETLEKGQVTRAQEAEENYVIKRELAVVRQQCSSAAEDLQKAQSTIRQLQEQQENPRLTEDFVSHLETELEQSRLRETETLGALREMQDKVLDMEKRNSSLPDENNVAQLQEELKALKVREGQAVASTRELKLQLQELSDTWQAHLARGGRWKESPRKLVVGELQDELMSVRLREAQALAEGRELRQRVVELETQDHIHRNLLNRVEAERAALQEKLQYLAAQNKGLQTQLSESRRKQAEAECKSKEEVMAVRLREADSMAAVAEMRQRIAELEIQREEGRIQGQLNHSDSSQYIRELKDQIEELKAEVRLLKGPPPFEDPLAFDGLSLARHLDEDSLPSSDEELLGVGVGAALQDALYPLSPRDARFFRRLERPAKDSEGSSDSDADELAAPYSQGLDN

Target	NP40-soluble protein abundance (concentration: 1mM)	NP40-soluble protein abundance (concentration: 2mM)	NP40-soluble protein abundance (concentration: 4mM)	NP40-soluble protein abundance (concentration: 6mM)	NP40-soluble protein abundance (concentration: 8mM)	NP40-soluble protein abundance (concentration: 10mM)
DDX21 (UniProt Q9NR30)	1.29 ± 0.046	1.42 ± 0.042	1.65 ± 0.098	2.04 ± 0.17	2.53 ± 0.21	3.17 ± 0.13
MRPL17 (UniProt Q9NRX2)	1.08 ± 0.13	0.934 ± 0.14	0.939 ± 0.14	0.916 ± 0.33	0.93 ± 0.21	0.822 ± 0.18
UBAC1 (UniProt Q9BSL1)	0.988 ± 0.025	1 ± 0.025	1.03 ± 0.033	1.04 ± 0.061	0.965 ± 0.034	0.98 ± 0.038
UniProt Q96CN4|Q96CN4-2	0.985 ± 0.035	1.02 ± 0.061	1.13 ± 0.21	1.1 ± 0.084	1 ± 0.034	1.05 ± 0.059
UniProt Q9UBF8-2	0.962 ± 0.044	0.961 ± 0.065	0.9581 ± 0.0056	0.938 ± 0.011	0.9049 ± 0.007	0.928 ± 0.026
UniProt Q9BXK5|Q9BXK5-4	0.958 ± 0.041	0.97 ± 0.011	0.957 ± 0.028	0.988 ± 0.021	0.926 ± 0.031	0.916 ± 0.052
IARS2 (UniProt Q9NSE4)	1.04 ± 0.08	1.02 ± 0.075	0.991 ± 0.069	0.977 ± 0.1	1.02 ± 0.056	0.98 ± 0.069
ATG4C (UniProt Q96DT6)	1.036 ± 0.003	1.05 ± 0.081	1.04 ± 0.041	0.992 ± 0.12	1.05 ± 0.087	1 ± 0.092
UniProt Q9NZC7|Q9NZC7-2	1.028 ± 0.01	1.04 ± 0.073	1.04 ± 0.1	1.08 ± 0.13	1.06 ± 0.073	1.2 ± 0.29
UniProt Q96N16|Q96N16-2	1.17 ± 0.24	1.27 ± 0.16	1.28 ± 0.24	1.37 ± 0.19	1.27 ± 0.23	1.36 ± 0.17
UniProt Q9P035|H3BS72	1.1 ± 0.16	1.1 ± 0.11	1.1 ± 0.11	1.01 ± 0.091	1.1 ± 0.033	1.15 ± 0.083
NMNAT1 (UniProt Q9HAN9)	1.33 ± 0.36	3.44 ± 2.5	3.91 ± 2.9	4.35 ± 3.5	3.99 ± 2.9	3.99 ± 3
DHRS4 (UniProt Q9BTZ2)	0.9895 ± 0.0086	0.987 ± 0.019	0.989 ± 0.043	0.956 ± 0.028	0.968 ± 0.035	0.988 ± 0.018
SAP30L (UniProt Q9HAJ7)	1.0942 ± 0.00039	1.12 ± 0.069	1.13 ± 0.092	1.185 ± 0.0041	1.11 ± 0.13	1.07 ± 0.082
UniProt Q92833|Q92833-2	1.33 ± 0.27	1.32 ± 0.34	1.48 ± 0.51	1.49 ± 0.48	1.59 ± 0.63	1.76 ± 0.69
CDK5RAP3 (UniProt Q96JB5)	0.997 ± 0.041	1.05 ± 0.066	1.08 ± 0.065	1.11 ± 0.068	1.12 ± 0.045	1.14 ± 0.099
UniProt Q9BTX1|Q9BTX1-2|Q9BTX1-5|Q9BTX1-6	1.01 ± 0.076	1.01 ± 0.071	1.03 ± 0.1	0.996 ± 0.13	1.06 ± 0.044	1.08 ± 0.084
PXDN (UniProt Q92626)	1.06 ± 0.1	1.03 ± 0.067	1.09 ± 0.06	1.05 ± 0.049	1.04 ± 0.074	1.06 ± 0.1
